Source: PubChem BioAssay
The list is not random: actives were taken first. Their share in the collection is about 5.2%.
Calb biofilm kill – clotrimazole potentiators killing Candida biofilms, primary screen, with clotrimazole, Alamar Blue; C. albicans biofilm + clotrimazole; inhibition, % at 6 µM; hit rate 0.14% among 85,000; AID 834, 2007;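 active = inhibition above 20%; inactive = inhibition below 20%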;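 note: preformed 24 hr biofilms exposed to compound for 48 hr; 0% = biofilm without compound and 100% = blank killed by clotrimazole plus chlorhexidine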
EphB4 antag – EphB4-ephrin-B2 interaction antagonists, primary screen, biochemical, TNYL-RAW peptide probe, fluorescence polarization | EphB4 LBD / TNYL-RAW-Alexa532 peptide | inhibition, % at 7 µM | Ephrin type-B receptor 4 (Homo sapiens), P54760 | hit rate 0.15% among 97,000;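 active = inhibition above the screen-wide mean inhibition plus 3 SD, cut at about 15% in these data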;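 note: 0% = DMSO wells and 100% = excess unlabeled TNYL-RAW peptide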
Target sequence (P54760 whole entry, looked up, the tested form may be a part): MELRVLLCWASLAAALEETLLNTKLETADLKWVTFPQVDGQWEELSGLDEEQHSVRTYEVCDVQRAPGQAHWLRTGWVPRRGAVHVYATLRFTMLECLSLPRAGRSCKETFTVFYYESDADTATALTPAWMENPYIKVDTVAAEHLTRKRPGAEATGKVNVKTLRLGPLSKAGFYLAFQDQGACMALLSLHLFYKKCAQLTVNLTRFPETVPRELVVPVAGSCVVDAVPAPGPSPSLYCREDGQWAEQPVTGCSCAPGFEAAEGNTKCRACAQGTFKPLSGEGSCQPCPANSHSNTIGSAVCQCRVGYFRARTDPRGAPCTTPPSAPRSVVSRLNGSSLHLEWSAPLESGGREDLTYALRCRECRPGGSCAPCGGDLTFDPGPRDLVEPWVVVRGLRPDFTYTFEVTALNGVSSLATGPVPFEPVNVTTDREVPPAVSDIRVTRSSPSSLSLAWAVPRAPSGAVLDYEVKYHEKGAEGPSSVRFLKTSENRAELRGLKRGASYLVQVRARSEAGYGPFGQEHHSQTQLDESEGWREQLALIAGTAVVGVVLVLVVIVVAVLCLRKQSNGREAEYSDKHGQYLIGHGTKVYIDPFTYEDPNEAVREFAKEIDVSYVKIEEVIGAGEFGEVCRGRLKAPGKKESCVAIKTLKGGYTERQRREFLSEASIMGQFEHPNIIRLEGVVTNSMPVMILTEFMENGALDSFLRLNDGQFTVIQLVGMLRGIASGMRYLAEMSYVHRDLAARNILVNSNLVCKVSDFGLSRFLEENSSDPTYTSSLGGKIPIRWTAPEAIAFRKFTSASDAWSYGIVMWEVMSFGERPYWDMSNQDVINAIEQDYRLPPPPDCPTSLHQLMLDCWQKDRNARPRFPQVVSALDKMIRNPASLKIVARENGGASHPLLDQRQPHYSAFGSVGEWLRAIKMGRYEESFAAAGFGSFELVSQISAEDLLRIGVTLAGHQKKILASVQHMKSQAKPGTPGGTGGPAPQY
PostGolgi ctrl – growth inhibition of yeast control strain, primary screen, counter-screen for post-Golgi transport modulator project. efflux-deficient yeast background strain, growth absorbance A615, 16 h. inhibition, % at 10 µM. hit rate 5% among 98,000. AID 738, 2007
PostGolgi yeast – phenotypic screen on post-Golgi transport, primary screen; post-Golgi transport phenotypic cell assay; inhibition, % at 10 µM; AID 739, 2007; hit rate 0.9% among 98,000;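 note: yeast cells grown in 1536-well plates; yeast grown about 18 h at 30C before absorbance read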
Numbers without * were called inactive; x = no result given. Cut-off read from the data, not from the text of the source, unless noted: active = inhibition above about 30%; inactive = the rest.

SMILES	Calb biofilm kill	EphB4 antag	PostGolgi ctrl	PostGolgi yeast
CCCC1=C(C(=O)OCC)C(c2cc(Cl)cc(OC)c2OCc2ccccc2)NC(=O)N1 (stereo not drawn)	11	3	16	2
Cn1c(=O)[nH]c(=O)c2c1nc(Br)n2CCSc1ncccn1	2	-3	36*	-6
C/C=C(\CS(=O)(=O)c1ccccc1)S(=O)(=O)c1ccccc1	1	-5	5	-1
CCCCCNC(=O)c1c(N)n(/N=C/c2ccco2)c2nc3ccccc3nc12	6	x	x	x
CCCc1ccc(OCc2ccc(C(=O)N3CCN(c4ccccn4)CC3)o2)c(OC)c1	-1	2	71*	7
Cc1ccccc1-n1c(SCC(=O)c2cc(C)n(C)c2C)nnc1-c1cccnc1	4	-3	-1	-5
O=c1cc2c(nn1Cc1ccccc1Cl)-c1ccccc1CC2	4	-1	43*	14
CCCCC(=O)Nc1cccc(NC(=O)c2ccccc2Br)c1	x	-7	-3	0
COc1ccc(C(=O)Nc2nc3nc(-c4ccccc4)cc(=O)n3[nH]2)cc1	x	-3	5	-2
CCCn1c(SCC#N)nc2c(c1=O)C1(CCCC1)Cc1ccccc1-2	9	6	29	-5
CC1CCN(CCC(=O)Nc2ccc3c(c2)CCC3)CC1	13	2	x	x
CCOC(=O)Cc1nnc2c(Nc3ccccc3F)nc3nonc3n12	5	-4	34*	-1
Cn1ncc(C#N)c1NC(=O)C1CC(c2c(F)cccc2Cl)=NO1 (stereo not drawn)	7	1	-2	5
CCOc1ccccc1OCCOCCN1CC(C)OC(C)C1 (stereo not drawn)	0	3	2	-1
CCOC(=O)C1CCN(C(=O)COc2ccc(S(=O)(=O)NC(C)C)cc2)CC1	3	-2	-6	14
O=C(O)c1sc2cc(C(F)(F)F)cnc2c1-c1ccccc1	x	6	-12	-7
C1=Nc2c(Nc3ccccc3)ncnc2Oc2ccccc21	5	3	23	-4
COc1cccc(OC)c1C(=O)NNC(=O)c1cccc(COc2ccc3c(c2)CCC3)c1	x	1	18	-4
COC(=O)c1cc(NC(=O)C2COc3ccccc3O2)ccc1Cl (stereo not drawn)	x	-2	30*	-3
CCCCCc1nnc(NC(=O)C(=O)OCC)s1	3	-5	3	-7
COc1ccc(CCNC(=O)C2CCN(c3ccc(N4CCOCC4)nn3)CC2)c(OC)c1	6	-2	18	1
Cc1c(NC(=O)OCCSc2nc(N(C)C)nc(N(C)C)n2)sc(=S)n1C	13	4	8	-1
CC1(C)CC(=O)C2=C(C1)OC(N)=C(C#N)[C@@]21C(=O)N(CC(N)=O)c2ccccc21	x	0	5	6
O=S(=O)(N1CCCCC1)n1c(Cc2ccccc2)nc2ccccc21	2	5	37*	7
COc1ccc(-n2c3c(c(=O)[nH]c2=O)C(C(F)(F)F)(C(F)(F)F)N=C(CC(C)C)N3)cc1	x	-8	12	-2
SMILES	Calb biofilm kill	EphB4 antag	PostGolgi ctrl	PostGolgi yeast
Nc1nc(-c2ccccc2)cc(-c2ccccc2O)n1	-2	0	35*	54*
COc1ccc(-c2cc(C3CCN(c4cc(Cl)nc(N)n4)CC3)[nH]n2)cc1	x	5	42*	-5
O=C(CSc1nc(-c2cccs2)cc(C(F)(F)F)n1)NCc1ccccc1	5	-1	30*	-3
COc1ccc(C)cc1S(=O)(=O)N1CCC(C)CC1	6	1	42*	5
COC(=O)c1ccc2c(c1O)C(=O)c1ccccc1C2=O	x	-1	83*	105*
COc1ccc(N(CC(O)Cn2nnc3ccccc32)S(=O)(=O)c2ccc(C)cc2)cc1 (stereo not drawn)	7	-4	-1	-7
O=C(CCCOc1ccc(Cl)cc1Cl)N1CCN(c2ccccn2)CC1	9	x	52*	-8
Cc1[nH]nc(-c2ccc(O)c(C)c2O)c1Oc1ccccc1	-4	2	38*	2
CCC(=O)N1CCN(c2ccc(Cl)cc2NC(=O)c2ccc(N3CCCC3)c([N+](=O)[O-])c2)CC1	x	0	14	0
O=S(=O)(c1ccc(F)cc1)N1CCN(c2ncnc3c2cnn3-c2ccccc2)CC1	3	2	35*	5
COc1ccc(C2SCC(=O)N2CC23CC4CC(CC(C4)C2)C3)cc1 (stereo not drawn)	1	-1	60*	16
CC(=O)Nc1nc(S(=O)(=O)c2ccc(C)cc2)c(Cl)s1	8	-4	17	4
C=CCn1c(CCCNC(=O)C(C)(C)C)nc2ccccc21	10	x	30*	2
CC(C)CC(=O)Nc1cc2nn(-c3ccccc3)nc2cc1Cl	53*	2	5	-5
O=c1cc2c(nn1Cc1ccc(Cl)cc1)-c1ccccc1CC2	-1	-6	48*	-3
CC1CCCC(C)N1C(=O)CSc1nnc(C2CCCCC2)o1 (stereo not drawn)	0	x	-4	-3
